Here are results for five molecules from PubChem BioAssay.

Experiment [1] in a line: small molecules captured by biotinylated probe aFSTL3 – biochemical, small-molecule microarray, fluorescence 635/667, stem cell growth factor project, primary screen (AID 1064).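 Note: measures binding of the biotinylated anti-FSTL3 antibody to printed compounds.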 To be noted: higher = more signal.
Experiment [2] in a line: binders from COS7 lysate, DM2A8 probe, primary screen, torsin A project, cell lysate, small-molecule microarray, fluorescence 635/667 (AID 1065). To be noted: higher = more signal, COS7 lysate expressing mutant human TOR1A.
Experiment [3] is described as follows: small molecules captured by biotinylated probe aFGF2 – biochemical, small-molecule microarray, fluorescence 635/667, stem cell growth factor project, primary screen (AID 1067).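 Note: measures binding of biotinylated aFGF2 protein to printed compounds on slides; z-score merges feature fluorescence and signal-to-noise across triplicate slides.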 The note with it: higher = more signal.
Experiment [4] can be described thus: small molecules captured by biotinylated probe aFGF10 – biochemical, small-molecule microarray, fluorescence 635/667, stem cell growth factor project, primary screen (AID 1071).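 Note: score merges 667 nm spot intensity and signal to noise from triplicate slides.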 To be noted: higher = more signal.
Experiment [5] deals with Neurogenic locus notch homolog protein 2 (Homo sapiens) (UniProt Q04721). The experiment can be described thus: small molecules binding Notch2 protein – biochemical, small-molecule microarray, 635 nm fluorescence, stem cell growth factors, primary screen (AID 1073). The note with it: higher = more signal.
Chain of Neurogenic locus notch homolog protein 2 (Homo sapiens) (Q04721 whole entry, looked up, canonical isoform): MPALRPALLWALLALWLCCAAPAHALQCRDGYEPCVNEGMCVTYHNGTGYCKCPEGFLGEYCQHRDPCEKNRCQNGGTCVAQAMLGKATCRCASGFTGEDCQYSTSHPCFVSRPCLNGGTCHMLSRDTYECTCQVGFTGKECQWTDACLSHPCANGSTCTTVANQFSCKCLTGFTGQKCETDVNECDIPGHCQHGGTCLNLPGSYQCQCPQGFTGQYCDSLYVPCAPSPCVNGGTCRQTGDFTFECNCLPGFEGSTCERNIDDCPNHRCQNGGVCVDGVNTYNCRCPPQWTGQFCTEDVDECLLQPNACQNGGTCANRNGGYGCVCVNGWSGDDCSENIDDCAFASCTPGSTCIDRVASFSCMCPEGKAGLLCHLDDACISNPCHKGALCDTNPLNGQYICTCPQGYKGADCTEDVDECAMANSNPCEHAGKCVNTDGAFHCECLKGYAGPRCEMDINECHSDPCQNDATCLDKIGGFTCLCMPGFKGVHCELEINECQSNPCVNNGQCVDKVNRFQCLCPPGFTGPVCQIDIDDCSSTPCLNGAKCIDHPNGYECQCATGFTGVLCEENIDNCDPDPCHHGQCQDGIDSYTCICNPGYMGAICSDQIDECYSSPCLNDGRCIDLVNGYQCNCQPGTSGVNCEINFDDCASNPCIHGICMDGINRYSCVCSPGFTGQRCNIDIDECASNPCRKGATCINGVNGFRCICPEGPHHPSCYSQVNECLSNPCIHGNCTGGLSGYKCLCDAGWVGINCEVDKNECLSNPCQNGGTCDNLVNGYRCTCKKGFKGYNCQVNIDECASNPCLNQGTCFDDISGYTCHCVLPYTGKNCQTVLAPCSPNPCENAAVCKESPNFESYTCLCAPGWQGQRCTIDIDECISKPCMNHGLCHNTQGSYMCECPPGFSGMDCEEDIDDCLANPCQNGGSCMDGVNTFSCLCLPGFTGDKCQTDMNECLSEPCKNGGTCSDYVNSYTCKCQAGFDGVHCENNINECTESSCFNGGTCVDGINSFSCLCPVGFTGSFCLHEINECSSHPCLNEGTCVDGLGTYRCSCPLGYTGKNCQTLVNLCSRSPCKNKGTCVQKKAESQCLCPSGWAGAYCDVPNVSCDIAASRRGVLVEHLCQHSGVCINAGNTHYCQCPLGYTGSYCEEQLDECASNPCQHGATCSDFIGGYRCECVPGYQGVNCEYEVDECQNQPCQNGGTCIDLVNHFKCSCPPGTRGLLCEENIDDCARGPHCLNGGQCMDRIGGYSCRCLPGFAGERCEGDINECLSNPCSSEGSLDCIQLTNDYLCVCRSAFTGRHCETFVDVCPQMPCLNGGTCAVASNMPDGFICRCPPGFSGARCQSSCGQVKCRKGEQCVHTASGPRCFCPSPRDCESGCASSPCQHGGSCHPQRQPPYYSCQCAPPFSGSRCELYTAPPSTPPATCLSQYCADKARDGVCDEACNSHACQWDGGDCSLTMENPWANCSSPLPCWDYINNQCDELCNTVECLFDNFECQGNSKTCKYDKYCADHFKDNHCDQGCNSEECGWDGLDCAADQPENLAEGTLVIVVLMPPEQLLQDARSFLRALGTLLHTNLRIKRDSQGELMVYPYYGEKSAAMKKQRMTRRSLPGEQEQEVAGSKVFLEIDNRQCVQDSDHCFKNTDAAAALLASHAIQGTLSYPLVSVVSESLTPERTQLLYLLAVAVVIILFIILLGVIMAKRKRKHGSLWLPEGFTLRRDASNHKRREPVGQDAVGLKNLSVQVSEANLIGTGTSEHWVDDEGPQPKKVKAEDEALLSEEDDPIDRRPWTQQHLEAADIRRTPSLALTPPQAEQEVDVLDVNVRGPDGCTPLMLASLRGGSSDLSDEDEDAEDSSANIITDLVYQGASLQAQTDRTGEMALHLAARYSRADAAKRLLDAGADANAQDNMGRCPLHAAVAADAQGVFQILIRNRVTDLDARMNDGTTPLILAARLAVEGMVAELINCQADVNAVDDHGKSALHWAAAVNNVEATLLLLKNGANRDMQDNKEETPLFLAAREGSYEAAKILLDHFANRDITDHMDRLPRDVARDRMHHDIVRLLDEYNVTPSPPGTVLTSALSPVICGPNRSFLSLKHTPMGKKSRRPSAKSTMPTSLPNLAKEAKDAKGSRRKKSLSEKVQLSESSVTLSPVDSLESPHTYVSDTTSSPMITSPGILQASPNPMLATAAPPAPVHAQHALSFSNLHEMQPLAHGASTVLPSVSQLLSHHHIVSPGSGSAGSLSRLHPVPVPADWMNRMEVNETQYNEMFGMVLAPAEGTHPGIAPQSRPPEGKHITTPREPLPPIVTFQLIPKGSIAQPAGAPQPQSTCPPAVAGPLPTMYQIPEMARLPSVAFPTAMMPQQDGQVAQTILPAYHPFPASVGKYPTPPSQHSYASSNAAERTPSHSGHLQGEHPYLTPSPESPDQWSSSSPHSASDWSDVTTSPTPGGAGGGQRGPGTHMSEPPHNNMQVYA
Experiment [6] has as its target Pro-neuregulin-1, membrane-bound isoform (Homo sapiens) (UniProt Q02297). Put plainly: small molecules binding neuregulin-1 protein – biochemical, small-molecule microarray, fluorescence 635/667, psychiatric disease protein project, primary screen (AID 1075).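 Note: score combines 667 nm spot fluorescence with signal to noise.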 The note with it: NRG1 binding, 635 nm fluorescence, higher = more signal.
The test system of experiment [7] is Neuregulin-1 EGF-like domain. Put plainly: small molecules binding NRG1 EGF domain – biochemical, small-molecule microarray, 635 nm fluorescence, primary screen (AID 1081).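 Note: binding of the protein to compounds printed on small-molecule microarray slides.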 To be noted: higher = more signal.
Experiment [8] can be described thus: FRG1 expression reporter modulators in myotubes – cell-based, C2C12 myotubes, firefly/Renilla luciferase, luminescence, FRG1 inhibition for FSHD, primary screen (AID 1084). The note with it: FRG1 promoter luciferase, higher = more signal, called active from +8 up or from −8 down.
Experiment [9] can be described thus: small molecules captured by biotinylated probe aFST – biochemical, small-molecule microarray, fluorescence 635/667, stem cell growth factor project, primary screen (AID 1086).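 Note: score merges 667 nm fluorescence with signal-to-noise of each printed compound spot.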 To be noted: higher = more signal.
A short description of experiment [10]: binders of probe aHhip on microarray, primary screen, stem cell growth factor project, biochemical, small-molecule microarray, fluorescence 635/667 (AID 1087).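 Note: score merges spot fluorescence at 667nm with spot signal to noise ratio.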 The note with it: higher = more signal.
Experiment [11] deals with PRMT1 (protein arginine N-methyltransferase 1). The experiment can be described thus: small molecules binding arginine methyltransferase PRMT1 – biochemical, small-molecule microarray, 635 nm fluorescence, primary screen (AID 1088).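 Note: binding of Prmt1 protein to compounds spotted on small-molecule microarray slides.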 To be noted: higher = more signal.
Experiment [12] in a line: growth effects on S. cerevisiae YJM789 – YJM789 clinical isolate, OD600, 24 h, basal, primary screen (AID 1089).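 Note: growth of clinical yeast isolate S. cerevisiae YJM 789 seeded 1000 cells per well; test concentration not given here.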 To be noted: higher = more signal, called active from +8 up or from −8 down.
Experiment [13] can be described thus: S. pombe growth modifiers, basal conditions – strain 972, OD600, 24 h, no modulator, primary screen (AID 1090).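 Note: basal condition with compound alone and no growth modifier present; test concentration not given here.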 To be noted: S. pombe 972 growth, higher = more signal, called active from +8 up or from −8 down.
Experiment [14] can be described thus: budding yeast growth modifiers under rapamycin – strain BY4716, OD600, 96 h, primary screen (AID 1091). Note: test concentration not given here. To be noted: S. cerevisiae BY4716 + rapamycin, higher = more signal, called active from +8 up or from −8 down.
Experiment [15] addresses Torsin-1A-interacting protein 2 (Homo sapiens) (UniProt Q8NFQ8). The experiment can be described thus: small molecules binding lysate-expressed LULL1 – cell lysate, human LULL1 lysate, 635/667 nm fluorescence, primary screen (AID 1092).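 Note: probe is lysate of COS7 cells overexpressing human LULL1; score merges per-feature 667 nm fluorescence with signal-to-noise.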 The note with it: small-molecule microarray, hLULL1 lysate binding, 635 nm fluorescence; higher = more signal.
A short description of experiment [16]: optical density change of DRC41 E. coli – strain DRC41, OD650, 24 h, E. coli filamentation project, primary screen (AID 1093).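 Note: MC1000 strain lacking acrAB efflux and sulA so SOS filamentation is blocked; test concentration not given here.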 To be noted: E. coli DRC41 growth, higher = more signal, called active from +8 up or from −8 down.
Experiment [17] can be described thus: probe aLefty2 binding to arrayed compounds – biochemical, biotinylated probe, 635/667 nm fluorescence, primary screen (AID 1094).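 Note: score merges spot fluorescence near 667 nm with spot signal-to-noise ratio.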 The note with it: small-molecule microarray, higher = more signal.
The subject of experiment [18] is Noggin (protein binding on small-molecule microarray). The experiment can be described thus: small molecules binding Noggin protein – biochemical, 635/667 nm fluorescence, primary screen (AID 1095).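 Note: score merges 667 nm feature fluorescence with signal to noise over triplicate slides.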 To be noted: 635 nm fluorescence, higher = more signal.
Experiment [19] concerns the target Neurogenic locus notch homolog protein 3 (Homo sapiens) (UniProt Q9UM47). Put plainly: small molecules binding NOTCH3 protein – biochemical, 635/667 nm fluorescence, primary screen (AID 1096). The note with it: small-molecule microarray, 635 nm fluorescence, higher = more signal.
Experiment [20] is described as follows: probe aEGFR binding to arrayed compounds – biochemical, biotinylated probe, 635/667 nm fluorescence, primary screen (AID 1097).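 Note: probe is a biotinylated anti-EGFR antibody binding compounds printed on slides; score combines fluorescence near 667 nm and signal to noise of each spot.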 To be noted: small-molecule microarray, higher = more signal.

Each structure is given as a SMILES string. Active and inactive are the calls of the source.

Chain of Neurogenic locus notch homolog protein 3 (Homo sapiens) (Q9UM47 whole entry, looked up): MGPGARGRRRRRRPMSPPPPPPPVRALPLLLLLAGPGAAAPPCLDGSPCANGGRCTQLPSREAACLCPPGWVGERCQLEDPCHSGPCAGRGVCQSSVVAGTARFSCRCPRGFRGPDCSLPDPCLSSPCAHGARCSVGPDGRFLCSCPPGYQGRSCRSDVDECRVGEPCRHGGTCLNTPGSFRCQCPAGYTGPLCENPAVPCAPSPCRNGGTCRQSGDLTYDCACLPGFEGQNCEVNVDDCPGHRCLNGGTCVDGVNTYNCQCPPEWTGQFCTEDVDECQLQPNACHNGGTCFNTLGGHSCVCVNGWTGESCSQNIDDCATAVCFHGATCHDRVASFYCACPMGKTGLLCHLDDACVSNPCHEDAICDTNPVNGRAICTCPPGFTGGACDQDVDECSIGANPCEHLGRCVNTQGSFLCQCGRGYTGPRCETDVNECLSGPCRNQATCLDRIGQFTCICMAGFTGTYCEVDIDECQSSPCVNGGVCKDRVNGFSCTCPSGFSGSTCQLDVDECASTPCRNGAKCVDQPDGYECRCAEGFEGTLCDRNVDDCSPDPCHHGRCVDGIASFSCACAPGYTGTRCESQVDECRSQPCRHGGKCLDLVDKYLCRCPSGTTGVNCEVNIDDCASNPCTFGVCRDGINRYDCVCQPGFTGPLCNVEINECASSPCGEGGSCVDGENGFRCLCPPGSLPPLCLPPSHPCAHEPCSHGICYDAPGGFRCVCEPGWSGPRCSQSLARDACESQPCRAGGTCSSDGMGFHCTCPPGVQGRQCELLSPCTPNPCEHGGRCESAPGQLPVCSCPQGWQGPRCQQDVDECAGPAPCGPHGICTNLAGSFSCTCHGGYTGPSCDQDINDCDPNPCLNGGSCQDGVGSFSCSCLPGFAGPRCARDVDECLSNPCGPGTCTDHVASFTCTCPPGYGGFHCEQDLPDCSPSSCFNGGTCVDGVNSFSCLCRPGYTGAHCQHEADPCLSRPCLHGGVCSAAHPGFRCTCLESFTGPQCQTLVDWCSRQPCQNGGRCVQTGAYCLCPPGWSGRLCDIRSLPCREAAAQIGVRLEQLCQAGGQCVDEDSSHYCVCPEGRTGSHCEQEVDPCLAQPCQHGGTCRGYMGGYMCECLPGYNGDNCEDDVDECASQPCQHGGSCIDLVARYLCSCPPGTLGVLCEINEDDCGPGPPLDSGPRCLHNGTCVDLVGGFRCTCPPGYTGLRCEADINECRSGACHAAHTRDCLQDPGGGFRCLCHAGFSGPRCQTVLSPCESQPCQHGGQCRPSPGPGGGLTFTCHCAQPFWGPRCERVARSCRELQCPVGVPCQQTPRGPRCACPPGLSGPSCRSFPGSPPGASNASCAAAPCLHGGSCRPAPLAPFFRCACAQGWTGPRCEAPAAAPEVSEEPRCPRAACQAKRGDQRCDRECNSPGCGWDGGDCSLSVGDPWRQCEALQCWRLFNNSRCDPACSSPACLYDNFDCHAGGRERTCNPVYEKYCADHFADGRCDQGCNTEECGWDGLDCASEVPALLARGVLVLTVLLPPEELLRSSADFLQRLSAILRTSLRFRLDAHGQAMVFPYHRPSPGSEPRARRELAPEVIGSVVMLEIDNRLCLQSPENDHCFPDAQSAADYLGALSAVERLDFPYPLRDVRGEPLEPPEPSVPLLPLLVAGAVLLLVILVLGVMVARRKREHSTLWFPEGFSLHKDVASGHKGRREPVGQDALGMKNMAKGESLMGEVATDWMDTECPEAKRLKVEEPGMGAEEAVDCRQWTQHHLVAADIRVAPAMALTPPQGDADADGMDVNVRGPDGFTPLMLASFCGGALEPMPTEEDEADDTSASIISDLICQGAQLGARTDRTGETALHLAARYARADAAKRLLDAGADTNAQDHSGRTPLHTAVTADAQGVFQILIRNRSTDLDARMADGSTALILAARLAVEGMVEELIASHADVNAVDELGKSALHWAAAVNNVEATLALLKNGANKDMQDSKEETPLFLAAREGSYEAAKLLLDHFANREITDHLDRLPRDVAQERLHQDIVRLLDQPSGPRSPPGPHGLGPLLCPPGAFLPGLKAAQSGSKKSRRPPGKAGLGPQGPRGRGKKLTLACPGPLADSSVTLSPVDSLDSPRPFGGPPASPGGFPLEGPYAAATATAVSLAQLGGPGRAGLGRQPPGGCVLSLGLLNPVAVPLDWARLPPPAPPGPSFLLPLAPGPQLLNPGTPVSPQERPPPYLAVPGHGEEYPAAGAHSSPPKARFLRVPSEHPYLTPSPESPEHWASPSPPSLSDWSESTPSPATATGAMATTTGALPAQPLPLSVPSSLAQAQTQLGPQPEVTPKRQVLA

Consider `COCCOC(=O)N1C(=O)[C@@]2(c3cc(C#CCNC(N)=O)ccc31)[C@H](C(=O)N1CCCCCCC1)[C@H]1C(=O)O[C@H](c3ccccc3)[C@H](c3ccccc3)N1[C@@H]2c1ccc(O)cc1`, for which the composite z-score in [1] is 0.333; in experiment [2] it was 0.189; in [3], -0.0557; in experiment [4], 0.159; in experiment [5] it was 0.845; in experiment [6], 0.571. The composite z-score in experiment [7] was found to be 0.596; in [9], 0.706; in experiment [10], 0.0066; in experiment [11], 1.41; in experiment [15], 1.66; in [17], 0.111. Besides, the composite z-score was 1.46 in [18], 1.08 in experiment [19] and -0.0381 in experiment [20]. Besides, the z-score was -0.134 (inactive) in experiment [8]; 0.355 (inactive) in [12]; -0.216 (inactive) in experiment [13]; 0.903 (inactive) in experiment [14]; 0.0623 (inactive) in [16].

In the case of `CC=CC(O)C1C=CC2C(=O)N(c3ccccc3)C(=O)C2N1Nc1ccc([N+](=O)[O-])cc1` (stereo not given), the composite z-score in [1] is -0.241; in [2], 0.0149; in experiment [3], -0.0534; in experiment [4], 0.407; in experiment [5], 0.998; in [6], 1.69. Moreover, the composite z-score is 0.981 in experiment [7]; 0.126 in [9]; -0.0003 in experiment [10]; 0.725 in [11]; 2.65 in experiment [15]; -0.0931 in experiment [17]. For the same molecule, the values for the composite z-score in experiment [18], in experiment [19] and in experiment [20] were 0.257, 0.512 and 0.0007, respectively. The z-score in experiment [8] was 0.515 (inactive); in experiment [12], -0.0987 (inactive); in experiment [13], 1.17 (inactive); in [14], 1.44 (inactive); in [16] it was -0.699 (inactive).

Turning to `[N-]=[N+]=Nc1ccccc1C[C@@]1(C(=O)O)N=C(c2ccc(OCCCO)cc2)O[C@@H]1c1ccccc1`, the composite z-score in [1] was 0.0693; in experiment [2], -0.518; in [3], 0.0248; in experiment [4], 0.303; in experiment [5], 1.35; in [6] it was 1.75. In addition, the composite z-score in experiment [7] was 1.24; in experiment [9], 0.827; in [10], -0.0765; in [11], 0.616; in experiment [15], 3.43; in [17], 0.0917. Moreover, the composite z-score in [18] was -0.272; in experiment [19], 0.697; in [20], -0.0952. The z-score was 0.835 (inactive) in experiment [8]; -0.0525 (inactive) in experiment [12]; -0.85 (inactive) in experiment [13]; -1.45 (inactive) in experiment [14]; -0.0393 (inactive) in [16].

With `CCCC[C@@H]1C[C@H]1[C@@H](NC(=O)c1ccccc1)c1ccc(Cl)cc1`, the composite z-score in experiment [1] was 1.22; in experiment [2], -0.657; in experiment [3] it was -0.196; in [4] it was -2.08; in experiment [5], -2; in experiment [6], -0.596. Moreover, the composite z-score was 1.36 in experiment [7]; -0.833 in [9]; -0.134 in experiment [10]; -1.36 in experiment [11]; 0.0826 in experiment [15]; -0.204 in [17]. Further, the composite z-score in [18] is -2.06; in [19], -1.77; in experiment [20] it was -0.421. For the same molecule, the z-score in experiment [8] is 1.62 (inactive); in [12], 0.222 (inactive); in [13] it was -1.96 (inactive); in experiment [14] it was -2.01 (inactive); in experiment [16], -1.49 (inactive).

For the molecule `COC(=O)[C@@]1(Cc2ccc(F)cc2)[C@H]2c3cc(C(=O)N4CCCC4)n(CCc4c[nH]c5ccc(OC)cc45)c3C[C@H]2CN1C(=O)c1ccccc1`, the composite z-score in [1] is 1.66; in experiment [2] it was -0.619; in [3], 0.803; in experiment [4], 1.3; in experiment [5], 1.58; in experiment [6] it was 1.46. The composite z-score in [7] was 1.19; in experiment [9], 2.02; in [10], 0.413; in experiment [11] it was -0.508; in [15], 3.37; in [17], 0.957. Moreover, the results for the composite z-score in experiment [18], in [19] and in [20] were 1.26, 1.11 and 0.44, respectively. Also, the z-score in experiment [8] is 1.61 (inactive); in experiment [12], -0.0567 (inactive); in [13], -0.156 (inactive); in experiment [14] it was 2.07 (inactive); in [16], -0.803 (inactive).
